Composite z-score and z-score data for five molecules are collected here from PubChem BioAssay.

The source made the active and inactive calls. Unless noted, how the calls were made is not given here.

Assay [1] in a line: compounds binding Alexa647 anti-His antibody – biochemical, small-molecule microarray, 635 nm fluorescence, artefact control for SMM control protein annotation, primary screen (AID 1128).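 Further: score merges feature fluorescence with signal-to-noise for each printed compound spot.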 As to conditions: higher = more signal.
Assay [2] concerns Human papillomavirus type 1a E7 protein (residues 1-88). Description: HPV1a E7 small-molecule binders, primary screen, biochemical, small-molecule microarray, residues 1-88, 635 nm (AID 1129). As to conditions: small-molecule microarray binding, fluorescence 635 nm; higher = more signal.
Assay [3] deals with Focal adhesion kinase 1 (Homo sapiens) (UniProt Q05397). Description: PTK2 protein binding on printed compound slides – biochemical, small-molecule microarray, 635/667 nm fluorescence, BSA, DTT, primary screen (AID 1130).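 Further: composite of spot emission at 667 nm and signal to noise over triplicate slides.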 As to conditions: 635 nm fluorescence, higher = more signal.
Sequence of Focal adhesion kinase 1 (Homo sapiens) (Q05397 whole entry, looked up): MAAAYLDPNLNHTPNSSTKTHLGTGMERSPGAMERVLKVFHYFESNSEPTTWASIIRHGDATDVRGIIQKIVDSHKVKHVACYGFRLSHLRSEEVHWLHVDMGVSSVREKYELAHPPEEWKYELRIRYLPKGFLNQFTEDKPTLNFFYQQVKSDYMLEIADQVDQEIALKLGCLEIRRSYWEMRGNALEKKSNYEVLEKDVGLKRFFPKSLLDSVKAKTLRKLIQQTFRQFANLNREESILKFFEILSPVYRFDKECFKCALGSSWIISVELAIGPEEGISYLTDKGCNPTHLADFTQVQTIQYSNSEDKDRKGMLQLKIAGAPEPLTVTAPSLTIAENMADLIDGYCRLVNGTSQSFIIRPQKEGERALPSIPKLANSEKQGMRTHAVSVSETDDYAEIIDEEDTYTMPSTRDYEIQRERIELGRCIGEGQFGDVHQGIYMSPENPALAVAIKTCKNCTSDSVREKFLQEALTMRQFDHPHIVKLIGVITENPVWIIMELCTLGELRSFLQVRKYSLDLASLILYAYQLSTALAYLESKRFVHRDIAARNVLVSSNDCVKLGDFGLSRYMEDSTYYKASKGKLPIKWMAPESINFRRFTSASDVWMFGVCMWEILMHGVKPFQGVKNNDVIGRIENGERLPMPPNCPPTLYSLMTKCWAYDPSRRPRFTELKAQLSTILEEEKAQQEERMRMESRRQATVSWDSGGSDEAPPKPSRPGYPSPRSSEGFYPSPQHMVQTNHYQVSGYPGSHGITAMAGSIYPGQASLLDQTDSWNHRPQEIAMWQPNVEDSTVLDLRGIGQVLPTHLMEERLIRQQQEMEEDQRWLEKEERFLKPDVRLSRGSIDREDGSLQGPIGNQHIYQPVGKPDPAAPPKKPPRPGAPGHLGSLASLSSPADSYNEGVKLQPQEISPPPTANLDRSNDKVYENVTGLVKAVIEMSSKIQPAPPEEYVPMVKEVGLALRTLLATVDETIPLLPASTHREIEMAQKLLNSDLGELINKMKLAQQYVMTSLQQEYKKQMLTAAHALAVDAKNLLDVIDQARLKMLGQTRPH
Assay [4] concerns Fibrinogen (Alexa647-labelled). In words: Alexa647-fibrinogen binding to printed small molecules – biochemical, small-molecule microarray, 635/667 nm fluorescence, artefact control for SMM control-protein annotation, profiling panel (AID 1131).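 Further: z-score merges 667 nm fluorescence with per-spot signal-to-noise over triplicate slides.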 As to conditions: fibrinogen-A647 binding fluorescence, higher = more signal.
Assay [5] has as its target Follistatin (Homo sapiens) (UniProt P19883). Description: FST protein binding to printed compounds – biochemical, small-molecule microarray, 635/667 nm fluorescence, primary screen (AID 1132). As to conditions: 635 nm fluorescence, higher = more signal.
The target of assay [6] is Fibroblast growth factor 2 (Homo sapiens) (UniProt P09038). In words: basic fibroblast growth factor binding to printed compounds – biochemical, small-molecule microarray, 635/667 nm fluorescence, primary screen (AID 1133). As to conditions: FGF2, fluorescence 635/667, higher = more signal.
Sequence of Fibroblast growth factor 2 (Homo sapiens) (P09038 whole entry, looked up): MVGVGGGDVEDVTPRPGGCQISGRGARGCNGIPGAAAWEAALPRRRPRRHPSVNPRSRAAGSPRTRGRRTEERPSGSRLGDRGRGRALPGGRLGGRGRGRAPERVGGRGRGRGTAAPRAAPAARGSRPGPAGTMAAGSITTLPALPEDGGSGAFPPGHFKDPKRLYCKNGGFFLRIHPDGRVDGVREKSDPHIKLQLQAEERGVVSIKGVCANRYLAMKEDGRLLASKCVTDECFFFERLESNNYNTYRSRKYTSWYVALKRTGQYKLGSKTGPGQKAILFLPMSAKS
Assay [7] in a line: JC-1 mitochondrial potential readout, lung cancer cells – cell-based, A549, JC-1 fluorescence, basal, 24 h, 100 nL, profiling panel (AID 1138).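 Further: A549 lung adenocarcinoma cells under basal conditions with no added stimulus; test concentration not given here.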 As to conditions: higher = more signal.
The next assay relates to Lefty1. Description: Lefty1 protein binding to printed compounds – biochemical, small-molecule microarray, 635/667 nm fluorescence, primary screen (AID 1139). As to conditions: fluorescence 635/667, higher = more signal.
In assay [8] the test system is wheat germ agglutinin (Triticum aestivum), Alexa647-labelled. Description: Alexa647-WGA lectin binding to printed small molecules – biochemical, small-molecule microarray, 635/667 nm fluorescence, artefact control for SMM control-protein annotation, profiling panel (AID 1140).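 Further: score merges 667 nm feature emission with signal to noise over triplicate slides.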 As to conditions: WGA-A647 binding, 635 nm fluorescence, higher = more signal.
Assay [9] concerns the target Luciferin 4-monooxygenase (Photinus pyralis) (UniProt P08659). Description: inhibition of purified Photinus pyralis luciferase – biochemical, luminescence, purified enzyme, 2006 set, primary screen (AID 1141).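 Further: cell-free assay with purified firefly luciferase at 100 ng per well in PBS; test concentration not given here.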 As to conditions: purified firefly luciferase, SteadyGlo luminescence, 30 min; higher = more signal, called active from +8 up or from −8 down.
Assay [10] has as its system Wnt5a (protein binding on small-molecule microarray). Description: small molecules binding Wnt5a protein – biophysical, small-molecule microarray, 635/667 nm fluorescence, primary screen (AID 1142).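 Further: fluorescence read at 667 nm with signal to noise per printed feature.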 As to conditions: 635 nm fluorescence, higher = more signal.
A short description of assay [11]: ATP-based viability of Huh7 replicon cells – cell-based, CellTiter-Glo luminescence, basal, 48 h, cytotoxicity control for HCV replication inhibitor project, primary screen (AID 1143).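 Further: Huh7 hepatoma cells carrying a hepatitis C replication reporter with no stimulus; test concentration not given here.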 As to conditions: higher = more signal, called active from +8 up or from −8 down.
A short description of assay [12]: Pseudomonas biofilm growth suppression – PAO1 strain, BacTiter-Glo luminescence, LB-PBS, primary screen (AID 1144). As to conditions: P. aeruginosa PAO1 biofilm, 12 h, higher = more signal.
Assay [13] in a line: basal CRE-LacZ reporter activity in PC12 – cell-based, unstimulated, primary screen (AID 1145). As to conditions: no forskolin, luminescence, 4.5 h, higher = more signal, called active from +8 up or from −8 down.
Assay [14] can be described thus: forskolin-driven CRE-LacZ activity in PC12 – cell-based, CRE-LacZ reporter, forskolin-stimulated, primary screen (AID 1146).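 Further: PC12 cells with 6xCRE LacZ reporter stimulated by forskolin 10 µM; beta-galactosidase reporter signal reflecting CREB driven transcription.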 As to conditions: luminescence, 4.5 h, higher = more signal, called active from +8 up or from −8 down.
Assay [15] concerns the target Streptavidin (Streptomyces avidinii) (UniProt P22629). In words: compounds binding control protein streptavidin – biophysical, small-molecule microarray, 635/667 nm fluorescence, artefact control for SMM compound annotation, primary screen (AID 1147).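 Further: signal reflects streptavidin binding to arrayed compounds as a control protein.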 As to conditions: higher = more signal.
A short description of assay [16]: probe aInhba binding on compound microarray – biochemical, small-molecule microarray, 635/667 nm fluorescence, primary screen (AID 1148).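 Further: score merges 667nm spot fluorescence with signal-to-noise for antibody binding to printed compounds.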 As to conditions: higher = more signal.
For assay [17], the target named is Torsin-1A (Homo sapiens) (UniProt O14656). In words: TOR1A wild-type binding on microarray – cell lysate, small-molecule microarray, lysate, 635/667 nm, primary screen (AID 1149). As to conditions: COS7 hTOR1A-WT lysate, 635 nm fluorescence, higher = more signal.
Sequence of Torsin-1A (Homo sapiens) (O14656 whole entry, looked up): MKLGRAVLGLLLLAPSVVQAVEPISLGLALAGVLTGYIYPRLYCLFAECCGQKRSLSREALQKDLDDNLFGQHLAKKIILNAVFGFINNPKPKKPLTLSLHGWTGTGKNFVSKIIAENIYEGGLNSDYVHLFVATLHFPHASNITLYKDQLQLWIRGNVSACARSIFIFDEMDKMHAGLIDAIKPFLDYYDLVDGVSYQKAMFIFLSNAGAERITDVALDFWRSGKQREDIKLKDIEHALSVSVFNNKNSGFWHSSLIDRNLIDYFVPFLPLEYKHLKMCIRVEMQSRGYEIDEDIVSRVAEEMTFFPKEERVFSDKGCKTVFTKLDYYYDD
Assay [18] shares this target. Description: torsin A mutant lysate binding on microarrays – cell lysate, small-molecule microarray, COS7 lysate, 635/667 nm fluorescence, primary screen (AID 1150).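 Further: score pools 667 nm emission and signal to noise measuring lysate protein binding.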 As to conditions: COS7 hTOR1A mutant lysate, 635 nm fluorescence, higher = more signal.
The subject of assay [19] is Sonic hedgehog protein (Shh). In words: Sonic hedgehog microarray binding compounds – biochemical, small-molecule microarray, 635/667 nm fluorescence, primary screen (AID 1151).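 Further: Shh protein binding to compounds spotted on small-molecule microarray slides; score combines spot fluorescence intensity with signal-to-noise across triplicate slides.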 As to conditions: 635 nm fluorescence, higher = more signal.

Sequence of Luciferin 4-monooxygenase (Photinus pyralis) (P08659 whole entry, looked up): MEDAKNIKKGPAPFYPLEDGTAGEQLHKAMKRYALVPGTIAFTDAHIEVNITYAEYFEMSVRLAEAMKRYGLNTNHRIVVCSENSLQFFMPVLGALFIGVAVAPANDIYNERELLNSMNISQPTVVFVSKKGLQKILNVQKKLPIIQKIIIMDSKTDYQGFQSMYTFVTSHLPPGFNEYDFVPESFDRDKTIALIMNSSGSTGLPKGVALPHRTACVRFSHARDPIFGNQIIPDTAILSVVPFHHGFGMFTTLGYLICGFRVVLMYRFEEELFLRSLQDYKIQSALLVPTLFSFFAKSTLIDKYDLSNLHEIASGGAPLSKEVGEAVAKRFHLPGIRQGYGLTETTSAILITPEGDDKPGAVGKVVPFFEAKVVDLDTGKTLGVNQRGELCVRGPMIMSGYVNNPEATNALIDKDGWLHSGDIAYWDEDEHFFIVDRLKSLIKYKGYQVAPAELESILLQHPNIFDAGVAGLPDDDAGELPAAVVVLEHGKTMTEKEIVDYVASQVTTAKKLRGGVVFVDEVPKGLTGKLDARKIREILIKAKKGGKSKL
Sequence of Follistatin (Homo sapiens) (P19883 whole entry, looked up): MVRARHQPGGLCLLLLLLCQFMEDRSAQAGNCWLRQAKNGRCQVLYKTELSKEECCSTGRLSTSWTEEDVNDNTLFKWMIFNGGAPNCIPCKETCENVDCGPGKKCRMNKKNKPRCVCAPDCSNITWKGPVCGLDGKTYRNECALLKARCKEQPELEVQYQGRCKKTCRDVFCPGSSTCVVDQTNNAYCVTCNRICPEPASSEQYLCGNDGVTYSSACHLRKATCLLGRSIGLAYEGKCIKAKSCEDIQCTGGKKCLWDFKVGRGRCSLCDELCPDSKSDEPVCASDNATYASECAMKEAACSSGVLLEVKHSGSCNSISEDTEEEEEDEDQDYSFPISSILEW
Sequence of Streptavidin (Streptomyces avidinii) (P22629 whole entry, looked up): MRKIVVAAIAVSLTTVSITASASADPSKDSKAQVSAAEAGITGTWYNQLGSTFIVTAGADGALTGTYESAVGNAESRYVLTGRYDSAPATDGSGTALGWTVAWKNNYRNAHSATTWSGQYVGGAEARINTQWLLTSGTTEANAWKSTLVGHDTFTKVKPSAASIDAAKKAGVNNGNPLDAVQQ

For `O=C(NCc1ccccc1)[C@]1(CCS(=O)(=O)c2ccccc2)N=C(c2ccc(OCCCO)cc2)O[C@@H]1c1ccccc1`, the composite z-score in assay [1] is 1; in assay [2], 1.18; in [3] it was 0.471; in assay [4], 0.939; in assay [5] it was 0.919; in assay [6], -0.0072. Further, the composite z-score in the assay with Lefty1 came to 0.469; in assay [8], 0.785; in assay [10], 0.721; in assay [15] it was 0.959; in [16], 0.111; with Torsin-1A (Homo sapiens) [17] it was 0.129. The values for the composite z-score (in the assay with Torsin-1A (Homo sapiens) [18]; in [19]) were 0.585 and 0.16, respectively. The z-score is -0.864 in [7]; 0.781 (inactive) in [9]; -2.63 (inactive) in assay [11]; -0.422 (inactive) in [12]; -1.04 (inactive) in assay [13]; 0.0925 (inactive) in assay [14].

`CC(=O)NCCCC[C@@H]1NC(=O)[C@H]2C[C@@H](C(=O)NCCCCCC[N+](C)(C)C)[C@@H](c3cccc(OCCO)c3)N2C1=O`: the composite z-score in [1] worked out at 0.627; in assay [2], 0.614; in [3], 0.207; in assay [4], 0.77; in assay [5] it was 1.4; in assay [6] it was 1.9. Also, the composite z-score was 1.39 with Lefty1; 0.656 in [8]; 0.408 in assay [10]; 0.927 in [15]; -0.149 in assay [16]; 1.07 with Torsin-1A (Homo sapiens) [17]. For the same molecule, the composite z-score in the assay with Torsin-1A (Homo sapiens) [18] came out at 0.59; in [19], 2.26. Also, the z-score in [7] is -1.12; in assay [9], 0.692 (inactive); in assay [11], -2.49 (inactive); in assay [12], -1.01 (inactive); in [13], -0.801 (inactive); in [14] it was -0.812 (inactive).

For the molecule `CN(C)CCCCCCNC(=O)[C@H]1C[C@H]2C(=O)N[C@@H](CCCCN)C(=O)N2[C@H]1c1ccc(O)cc1`, the composite z-score in [1] is 3.12; in assay [2] it was 1.31; in [3] it was -0.108; in assay [4], 0.953; in [5], 1.44; in assay [6], 1.61. For the same molecule, the composite z-score with Lefty1 is 1.75; in assay [8], 1.36; in assay [10], 1.79; in [15], 2.68; in [16], 1.39; with Torsin-1A (Homo sapiens) [17], 3.35. The composite z-score is 3.24 with Torsin-1A (Homo sapiens) [18] and 2.05 in assay [19]. For the same molecule, the z-score in assay [7] was 0.868; in assay [9], -0.62 (inactive); in assay [11], 0.253 (inactive); in assay [12], -0.26 (inactive); in [13], 0.0124 (inactive); in [14], 0.737 (inactive).

Take `O=C1C[C@]2(c3ccc([N+](=O)[O-])cc3)C(=O)N(CC(F)(F)F)c3cc(CO)ccc3[C@H]2N1CC12CC3CC(CC(C3)C1)C2`: the composite z-score in assay [1] was -0.239; in [2], -0.369; in [3] it was 0.0419; in assay [4], -1.16; in [5], 0.77; in assay [6], 0.0808. The composite z-score in the assay with Lefty1 is 0.551; in [8] it was 0.122; in assay [10], -0.171; in assay [15] it was -0.143; in assay [16], 0.0091; with Torsin-1A (Homo sapiens) [17], -0.662. Further, the composite z-score was -0.156 with Torsin-1A (Homo sapiens) [18] and 0.277 in assay [19]. The z-score is 0.297 in assay [7]; 1.09 (inactive) in [9]; -1.89 (inactive) in [11]; -0.892 (inactive) in assay [12]; -0.698 (inactive) in [13]; 0.0632 (inactive) in assay [14].

As for `Cc1ccc([C@H]2C(C(=O)O)=C[C@@H](C)N2S(=O)(=O)c2ccc(C)cc2)cc1`, the composite z-score in assay [1] was 1.72; in [2], 1.14; in [3] it was 1.96; in [4], -1.29; in assay [5], -0.742; in assay [6], -1.16. The composite z-score is -1.15 in the assay with Lefty1; 1.32 in assay [8]; -0.144 in assay [10]; 0.642 in assay [15]; -0.0509 in [16]; -0.948 with Torsin-1A (Homo sapiens) [17]. For the same molecule, the composite z-score with Torsin-1A (Homo sapiens) [18] was -0.465; in assay [19], -0.945. Further, the z-score in [7] is -0.321; in assay [9] it was 0.467 (inactive); in assay [11], -0.501 (inactive); in [12], 0.759 (inactive); in [13], -0.126 (inactive); in [14], 1.32 (inactive).
